Calls of active or inactive are those of the source. Rule for the calls: active = hit-call score of the fitted dose curve at least 0.9, where 1 is the maximum; inactive = score below 0.9.
Molecular target: Myc proto-oncogene protein (Homo sapiens) (UniProt P01106)
Test: ATG_Myc_CIS: Attagene CIS-FACTORIAL HepG2 Assay for human Myelocytomatosis (Myc) Proto-Oncogene Transcription Factor (AID 2282990)
Conditions: HepG2, Attagene cis-reporter transcription factor activity; actives raise or lower the signal
Outline: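 DMSO-normalised, bidirectionally fitted reporter mRNA signal. HepG2 cells transfected with cis reporter constructs, treated 24 h; transcripts detected by RT-PCR, 6-FAM primer extension and CE.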

Myc proto-oncogene protein (Homo sapiens), sequence (P01106 whole entry, looked up): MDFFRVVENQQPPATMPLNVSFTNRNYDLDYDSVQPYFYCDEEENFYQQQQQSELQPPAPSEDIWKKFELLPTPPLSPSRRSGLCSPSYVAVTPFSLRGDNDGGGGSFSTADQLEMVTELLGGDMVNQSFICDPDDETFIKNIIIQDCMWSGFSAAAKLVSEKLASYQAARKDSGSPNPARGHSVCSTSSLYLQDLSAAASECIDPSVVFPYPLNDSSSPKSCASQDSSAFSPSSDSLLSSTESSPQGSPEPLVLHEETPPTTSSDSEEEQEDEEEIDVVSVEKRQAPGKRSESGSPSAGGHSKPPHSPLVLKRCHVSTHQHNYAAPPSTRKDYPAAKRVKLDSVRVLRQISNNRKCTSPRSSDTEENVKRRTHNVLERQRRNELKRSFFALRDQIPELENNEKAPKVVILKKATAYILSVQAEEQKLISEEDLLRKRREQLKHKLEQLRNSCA

| Structure (SMILES) | outcome | AC50 |
| --- | --- | --- |
| OCC(F)(F)OC(F)(F)C(F)(F)OC(F)(F)C(F)(F)OC(F)(F)CO | inactive | – |
| O=c1[nH]c2ccccc2c(=O)o1 | inactive | – |
| CC(=O)c1ccc(-c2ccccc2)cc1 | inactive | – |
| CCCCOCCOP(=O)(OCCOCCCC)OCCOCCCC | inactive | – |
| c1cc2c3c(cccc3c1)CC2 | inactive | – |
| O=S(=O)(c1ccc(O)cc1)c1ccc(O)cc1 | inactive | – |
| O=S(=O)(F)C(F)(F)C(F)(F)C(F)(F)C(F)(F)C(F)(F)C(F)(F)C(F)(F)C(F)(F)F | inactive | – |
| N#Cc1c(-c2ccc(Cl)cc2)[nH]c(C(F)(F)F)c1Br | inactive | – |
| ClC(Cl)=C(c1ccc(Cl)cc1)c1ccccc1Cl | inactive | – |
| O=[N+]([O-])c1cc(Cl)ccc1Cl | inactive | – |
| Cn1[nH]nnc1=S | inactive | – |
| CC(=O)CCc1ccc2c(c1)OCO2 | inactive | – |
| CC(C)CBr | inactive | – |
| CC1=C(C(=O)Nc2ccccc2)S(=O)(=O)CCO1 | inactive | – |
| CCN(CC)C1CCCCC1 | inactive | – |
| CCN(CC)c1ccccc1 | inactive | – |
| O=C(O)C1C(C(=O)O)C2(Cl)C(Cl)=C(Cl)C1(Cl)C2(Cl)Cl (centres undefined) | inactive | – |
| NNC(N)=S | inactive | – |
| CC1(C)CN=C(NN=C(/C=C/c2ccc(C(F)(F)F)cc2)/C=C/c2ccc(C(F)(F)F)cc2)NC1 | inactive | – |
| O=C(CBr)OCc1ccccc1 | inactive | – |

| Structure (SMILES) | outcome | AC50 |
| --- | --- | --- |
| C=C(C)C(=O)OCC1CO1 (centres undefined) | inactive | – |
| CNC(=O)Oc1ccc(N(C)C)c(C)c1 | inactive | – |
| Oc1ccccc1Br | inactive | – |
| CCCCCCCc1ccc(O)cc1 | inactive | – |
| COC(N)=O | inactive | – |
| COC(=O)C(F)(F)C(F)(F)OC(F)(C(F)(F)F)C(F)(F)OC(F)=C(F)F (centres undefined) | inactive | – |
| CC(O)C#N (centres undefined) | inactive | – |
| CCCCc1ccc(O)cc1 | inactive | – |
| CC(Cl)CN(C)C (centres undefined) | inactive | – |
| Cc1cccc(N)c1 | inactive | – |
| Cc1cc(C)c(C(=O)P(=O)(c2ccccc2)c2ccccc2)c(C)c1 | – | 49.1 µM (active) |
| FC(F)(F)C(F)(C(F)(F)F)C(F)(F)C(F)(F)CC1CO1 (centres undefined) | inactive | – |
| COP(=O)(O)OC | inactive | – |
| CO/N=C(/C(=O)OC)c1ccccc1COc1ccccc1C | inactive | – |
| CC(O)C(F)(F)C(F)(F)F (centres undefined) | inactive | – |
| CCCCN(CC)C(=O)SCCC | inactive | – |
| N#Cc1ccc(O)cc1 | inactive | – |
| OCC(F)(F)OC(F)(F)C(F)(F)OC(F)(F)C(F)(F)OC(F)(F)F | inactive | – |
| Clc1ccc(Oc2ccccc2)cc1 | inactive | – |

Reference: PubChem BioAssay (EPA / NIEHS)
